# From PubChem BioAssay (NCATS)
# Several values for one entry are separate records, joined by “and”; a condition that tells them apart may be missing. Equal values may be shown once. Records with an inconclusive call do not appear. Entries that show only a call come without a potency. Activity calls are given as the source filed them. Unless noted, calls follow the shape of the dose curve; as a rule, active = well fitted curve in the direction sought with a large enough effect; inconclusive = small, poorly fitted or top-dose-only effect, or another doubt; inactive = no such curve, though single readings can be large; an effect the other way counts as inactive or inconclusive.
# Assays:
# [1] = target: Arylsulfatase A (Homo sapiens) (UniProt P15289); assay: qHTS screen for enhancers of Arylsulfatase A (ASA1): LOPAC Validation Assay (AID 720538); settings: ASA enzyme activity, LOPAC qHTS enhancer assay; series mostly up to 57.5 µM
# Chain of Arylsulfatase A (Homo sapiens) (P15289 whole entry, looked up): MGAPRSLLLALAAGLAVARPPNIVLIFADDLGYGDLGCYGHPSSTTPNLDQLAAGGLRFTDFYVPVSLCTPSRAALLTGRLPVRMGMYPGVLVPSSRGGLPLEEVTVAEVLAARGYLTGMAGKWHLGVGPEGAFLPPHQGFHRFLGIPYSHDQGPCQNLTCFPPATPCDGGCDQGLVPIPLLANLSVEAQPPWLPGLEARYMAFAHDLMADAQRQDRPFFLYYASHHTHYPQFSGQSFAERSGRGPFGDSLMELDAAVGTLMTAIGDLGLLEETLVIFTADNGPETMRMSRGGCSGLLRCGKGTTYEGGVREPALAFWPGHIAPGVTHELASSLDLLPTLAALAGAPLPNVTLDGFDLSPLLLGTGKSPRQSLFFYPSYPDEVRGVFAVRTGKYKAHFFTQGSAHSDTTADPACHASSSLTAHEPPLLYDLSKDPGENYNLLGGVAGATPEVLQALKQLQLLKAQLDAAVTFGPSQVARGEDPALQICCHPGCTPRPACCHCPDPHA
# Summary of the method: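 Enhancer assay in patient-derived MLD fibroblasts carrying ASA-I179S: 48 h compound exposure at 37 C, then 14 h room-temperature pNCS turnover (0.5 mM final) in lysis buffer. Read by fluorescence at 525/598 nm after NaOH stop.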
# [2] = qHTS for compounds that reverse cellular toxicity of Amyloid beta (A-beta) peptide in yeast: LOPAC Validation Assay (AID 720559); settings: yeast expressing A-beta; series mostly up to 46.1 µM
# Summary of the method: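 Rescue of A-beta toxicity was scored as yeast growth by 600 nm absorbance after 48 hr at 30 C with compound. Normalization used DMSO (negative) and equimolar ferric chloride plus clioquinol (positive).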
# [3] = qHTS for Activators of Parkin Expression: LOPAC Validation Assay (NLuc Reporter) (AID 720572); settings: Parkin promoter NanoLuc reporter cells, luminescence, percent of positive control, DMSO as zero; series mostly up to 46.1 µM
# Summary of the method: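 Cells harboring the Parkin-promoter coincidence reporter were treated for 24 h at seven concentrations. NLuc output was measured sequentially after the FLuc channel and scaled between DMSO and positive control values.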
# [4] = target: Hexokinase-4 (Homo sapiens) + Glucokinase regulatory protein (Homo sapiens) (UniProt P35557+Q14397); assay: qHTS assay for inhibitors of recombinant human GCK-GKRP interaction: HTRF assay (AID 743207); settings: recombinant GCK-GKRP HTRF binding, 60 min, with sorbitol-6-phosphate; series mostly up to 57.5 µM
# Chain of Hexokinase-4 (Homo sapiens) + Glucokinase regulatory protein (Homo sapiens) (P35557 whole entry, looked up): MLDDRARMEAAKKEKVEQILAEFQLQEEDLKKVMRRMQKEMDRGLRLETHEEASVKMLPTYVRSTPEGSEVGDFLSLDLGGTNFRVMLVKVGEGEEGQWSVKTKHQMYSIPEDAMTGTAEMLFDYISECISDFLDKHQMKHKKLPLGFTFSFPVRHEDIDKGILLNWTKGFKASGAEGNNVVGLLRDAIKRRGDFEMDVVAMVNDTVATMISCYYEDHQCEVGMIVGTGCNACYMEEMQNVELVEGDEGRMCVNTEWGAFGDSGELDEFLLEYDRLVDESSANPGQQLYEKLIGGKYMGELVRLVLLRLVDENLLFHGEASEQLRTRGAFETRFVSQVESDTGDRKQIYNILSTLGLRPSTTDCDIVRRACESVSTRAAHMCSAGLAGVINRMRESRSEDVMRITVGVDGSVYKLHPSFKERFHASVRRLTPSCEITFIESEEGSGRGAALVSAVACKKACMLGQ
# Chain of Hexokinase-4 (Homo sapiens) + Glucokinase regulatory protein (Homo sapiens) (Q14397 whole entry, looked up): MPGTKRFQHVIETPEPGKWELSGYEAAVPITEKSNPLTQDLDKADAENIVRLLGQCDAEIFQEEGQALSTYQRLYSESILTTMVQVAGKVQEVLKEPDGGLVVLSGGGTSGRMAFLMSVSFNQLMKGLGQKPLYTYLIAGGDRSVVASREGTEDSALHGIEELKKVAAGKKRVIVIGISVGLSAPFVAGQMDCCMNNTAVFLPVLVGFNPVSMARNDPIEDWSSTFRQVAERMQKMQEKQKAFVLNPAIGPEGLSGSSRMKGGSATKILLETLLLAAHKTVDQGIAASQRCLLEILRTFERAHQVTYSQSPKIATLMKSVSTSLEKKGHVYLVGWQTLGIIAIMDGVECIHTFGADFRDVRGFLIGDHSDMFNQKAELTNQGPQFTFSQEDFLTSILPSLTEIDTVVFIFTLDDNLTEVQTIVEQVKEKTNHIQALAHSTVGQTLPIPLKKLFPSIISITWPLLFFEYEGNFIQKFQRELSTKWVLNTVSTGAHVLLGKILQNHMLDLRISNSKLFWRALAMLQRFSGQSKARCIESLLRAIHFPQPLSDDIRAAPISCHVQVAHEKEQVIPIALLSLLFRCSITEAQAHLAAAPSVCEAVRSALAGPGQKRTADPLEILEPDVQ
# Summary of the method: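 After 60 min equilibration at room temperature with anti-FLAG XL665 and anti-GST antibodies, FRET ratio (665/615 nm, excitation 320 nm) was read. Proteins: GST-GCK and FLAG-GKRP, each 5 nM, plus 2 uM S6P, pH 7.1 buffer; GCK-free wells define minimum signal.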
# [5] = qHTS Assay for Identifying Gametocytocidal Compounds (AID 743244); also: potency is read from the fitted curve at half-maximal effect;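 as to max response: actives lower the fluorescent signal which means gametocytes are killed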; settings: P. falciparum 3D7 stage III-V gametocytes, alamarBlue, 72 h; max response: stronger effect = lower value
# Summary of the method: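 Fluorescence at Ex 525/Em 598 nm, recorded 24 h after alamarBlue addition, reports residual metabolic activity of 3D7 gametocytes (stages III–V) following 72 h compound exposure at 37 °C, 5% CO2.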
# [6] = qHTS profiling of the MIPE4 collection as inhibitors of Plasmodium falciparum (3D7) proliferation (AID 743344; call rule not given here); settings: P. falciparum 3D7 in erythrocytes, SYBR Green DNA fluorescence, 72 h; at 28.5 µM (top of the series) unless noted
# Summary of the method: (§1)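 Parasite DNA was quantified by SYBR Green I fluorescence (ex 485, em 535 nm) after overnight lysis in saponin/Triton buffer at room temperature. Cultures at 0.3% parasitemia and 2.5% hematocrit were first exposed to compound for 72 h at 37 C; signals were normalised to artemisinin (0.29 uM) and vehicle wells.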
# [7] = qHTS for Activators of Parkin Expression: LOPAC Validation Assay (FLuc Reporter) (AID 720573); settings: Cell line, PRKN promoter firefly luciferase reporter; series mostly up to 46.1 µM
# Summary of the method: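 FLuc signal from Parkin-promoter coincidence reporter neuronal cells, normalized to DMSO and positive control (100%). Cells (1,500/well) pre-incubated 24 h, then exposed to LOPAC compounds in 7-point dose response for 24 h at 37 C, 5% CO2.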
# [8] = qHTS profiling for inhibitors of Plasmodium falciparum (3D7) proliferation (AID 743322; call rule not given here;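 also: infected erythrocytes exposed to compound for 72 h before lysis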); settings: P. falciparum 3D7 proliferation; at 28.7 µM (top of the series) unless noted
# Summary of the method: as §1
# [9] = qHTS profiling for inhibitors of Plasmodium falciparum (DD2) proliferation (AID 743323; call rule not given here); settings: lower = more inhibition; at 28.7 µM (top of the series) unless noted
# Summary of the method: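 P. falciparum Dd2-infected erythrocytes (0.3% parasitemia, 2.5% hematocrit) exposed 72 h at 37 C, 5% CO2. Lysis with SYBR Green, overnight at room temperature, fluorescence 485/535 nm; normalized to 0.29 uM artemisinin and DMSO.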
# [10] = qHTS for small molecule inhibitors of Yes1 kinase: Counter Assay (AID 686950); settings: series mostly up to 76.9 µM;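 also: no kinase present so only ADP-Glo detection of a fixed ADP amount is tested; luminescence from ADP-Glo reporting ADP in a fixed ATP and ADP mixture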
# Summary of the method: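 Measuring interference with ADP-Glo, the assay ran 60 min at room temperature on an ATP/ADP mix lacking enzyme. Values were normalized to ATP-plus-ADP (maximum) and ATP-only (minimum) DMSO controls.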
# [11] = qHTS assay for small molecule agonists of the antioxidant response element (ARE) signaling pathway measured by Nrf2-dependant transcriptional activity (AID 720636; active = well fitted curve in the direction sought with a large enough effect in the repeat runs; an effect the other way counts as inactive or inconclusive; also: potency is read from the fitted curve at half-maximal effect); settings: ARE-luc HepG2, Nrf2 luciferase reporter, 16 h; series mostly up to 92.4 µM
# Summary of the method: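 ARE-luc HepG2 cells carrying an Nrf2-responsive luciferase reporter, in medium with 1% dialyzed FBS, exposed to compound for 16 hr at 37 C, 5% CO2. Luminescence read 30 min after ONE-Glo addition.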
# [12] = qHTS assay for cell viability of the p53RE-bla HCT-116 cell line (AID 743292); settings: p53RE-bla HCT-116 viability, ATP luminescence, 16 h; series mostly up to 95 µM; also: nearly all actives have a fitted effect of over 55% in size
# Summary of the method: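 CellSensor p53RE-bla HCT-116 cells (4,000/well) pre-incubated 5 h at 37 C, then exposed to compounds in DMSO for 16 h at 37 C. Viability read as ATP content by CellTiter-Glo luminescence after 30 min at room temperature.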
smiles,measurement,setting,value
O=C(c1ccccc1)c1ccc2n1CCC2C(=O)O (stereo unspecified),Potency,[1],inactive
same,outcome,[2],inactive
same,outcome,[3],inactive
same,outcome,[4],inactive
same,max response,[5],44.1% (inactive) and 46.1% (inactive)
same,"parasite growth, % of DMSO control",[6],67.8%
COc1ccc2cc([C@H](C)C(=O)O)ccc2c1,Potency,[1],inactive
same,outcome,[2],inactive
same,outcome,[3],inactive
same,Potency,[7],inactive
same,outcome,[4],inactive
same,max response,[5],18.3% (inactive) and 6.4% (inactive)
same,"parasite growth, % of DMSO control",[6],106%
CC(=O)O[C@H]1C(=O)[C@@]2(C)C([C@H](OC(=O)c3ccccc3)[C@]3(O)C[C@H](OC(=O)[C@H](O)[C@@H](NC(=O)c4ccccc4)c4ccccc4)C(C)=C1C3(C)C)[C@]1(OC(C)=O)CO[C@@H]1C[C@@H]2O (stereo partly specified),Potency,[1],inactive
same,outcome,[2],inactive
same,outcome,[3],inactive
same,Potency,[7],inactive
same,outcome,[4],inactive
NCCCCNCCCN,Potency,[1],inactive
same,outcome,[2],inactive
same,outcome,[3],inactive
same,Potency,[7],inactive
same,outcome,[4],inactive
same,max response,[5],11.2% (inactive)
same,"parasite growth, % of DMSO control",[6],161%
O=c1c(O)c(-c2cc(O)c(O)c(O)c2)oc2cc(O)cc(O)c12,outcome,[2],inactive
same,outcome,[3],inactive
same,Potency,[7],inactive
same,outcome,[4],inactive
same,max response,[5],4.63% (inactive)
same,"parasite growth, % of DMSO control",[6],93.5%
O=C1c2c(O)cc(O)cc2OC(c2ccc(O)c(O)c2)C1O (stereo unspecified),outcome,[2],inactive
same,outcome,[3],inactive
same,Potency,[7],inactive
same,outcome,[4],inactive
same,max response,[5],-8.7% (inactive)
same,"parasite growth, % of DMSO control",[6],75.5%
CC(S)C(=O)NCC(=O)O (stereo unspecified),max response,[5],-4.83% (inactive)
O=C1NC(=O)C(c2ccccc2[N+](=O)[O-])=C1Nc1ccc(O)c(Cl)c1,outcome,[2],inactive
same,outcome,[3],inactive
same,Potency,[7],inactive
same,outcome,[4],inactive
same,"parasite growth, % of DMSO control",[6],68.6%
CC1=C(C)C(=O)C(C(CCCCCC(=O)O)c2ccccc2)=C(C)C1=O (stereo unspecified),max response,[5],-7.88% (inactive)
COc1ccc(C2(C#N)CCC(C(=O)O)CC2)cc1OC1CCCC1 (stereo unspecified),max response,[5],4.12% (inactive)
O=c1cc(N2CCOCC2)oc2c(-c3ccccc3)cccc12,Potency,[1],inactive
same,outcome,[2],inactive
same,outcome,[4],inactive
same,max response,[5],3.56% (inactive)
same,remaining parasite growth % (stronger effect = lower value),[8],105%
same,"activity, percent of control",[9],96.7%
same,"parasite growth, % of DMSO control",[6],51.9%
NNc1nncc2ccccc12,Potency,[1],inactive
same,outcome,[4],inactive
same,max response,[5],-0.582% (inactive) and 32.1% (inactive)
same,"parasite growth, % of DMSO control",[6],85.6%
COc1cc2c(N3CCN(C(=O)Nc4ccc(OC(C)C)cc4)CC3)ncnc2cc1OCCCN1CCCCC1,outcome,[10],inactive
same,remaining parasite growth % (stronger effect = lower value),[8],-0.248%
same,"activity, percent of control",[9],3.98%
same,"parasite growth, % of DMSO control",[6],4.84%
CN(C)CCCC1(c2ccc(F)cc2)OCc2cc(C#N)ccc21 (stereo unspecified),Potency,[1],inactive
same,outcome,[2],inactive
same,outcome,[3],inactive
same,Potency,[7],inactive
same,outcome,[4],inactive
same,max response,[5],7.27% (inactive)
O=C1c2ccccc2-c2n[nH]c3cccc1c23,Potency,[1],inactive
same,outcome,[2],inactive
same,outcome,[4],inactive
same,max response,[5],-3.57% (inactive) and 13.7% (inactive)
same,"parasite growth, % of DMSO control",[6],62.9%
C[C@H](Cc1ccc(O)c(O)c1)[C@@H](C)Cc1ccc(O)c(O)c1,outcome,[2],inactive
same,Potency,[7],inactive
same,outcome,[4],inactive
same,max response,[5],4.03% (inactive)
O=C(OC1C[C@H]2CC[C@@H](C1)[N+]21CCCC1)C(O)(c1ccccc1)c1ccccc1 (stereo partly specified),max response,[5],-10.3% (inactive)
O=c1ccc2ccc(O)c(O)c2o1,Potency,[1],inactive
same,outcome,[2],inactive
same,outcome,[3],inactive
same,Potency,[7],inactive
same,outcome,[4],inactive
same,"parasite growth, % of DMSO control",[6],169%
CCN(CC)C(=S)SSC(=S)N(CC)CC,Potency,[1],inactive
same,outcome,[2],inactive
same,Potency,[11],27.3 µM (active)
same,Potency,[5],3.98 µM (active) and 60.5 nM (active) and 74.3 nM (active)
same,Potency,[12],inactive
same,remaining parasite growth % (stronger effect = lower value),[8],99.1%
same,"parasite growth, % of DMSO control",[6],65.9%
Cc1c(OCC(F)(F)F)ccnc1CS(=O)c1nc2ccccc2[nH]1 (stereo unspecified),Potency,[1],inactive
same,outcome,[3],inactive
same,outcome,[4],inactive
NC(=NCc1ccccc1)NC(=O)c1nc(Cl)c(N)nc1N,outcome,[2],inactive
same,outcome,[3],inactive
same,Potency,[7],inactive
same,outcome,[4],inactive
same,Potency,[5],23.5 µM (active)
same,remaining parasite growth % (stronger effect = lower value),[8],-0.258% [at 18.4 µM]
same,"activity, percent of control",[9],10.1% [at 18.4 µM]
Oc1ccc2ccccc2c1SSc1c(O)ccc2ccccc12,outcome,[2],inactive
same,outcome,[3],inactive
same,Potency,[7],inactive
same,outcome,[4],inactive
same,Potency,[5],3.55 µM (active)
same,"parasite growth, % of DMSO control",[6],6.56%
COc1cc2c(cc1OC)C1CC(=O)C(CC(C)C)CN1CC2 (stereo unspecified),outcome,[2],inactive
same,outcome,[3],inactive
same,Potency,[7],inactive
same,outcome,[4],inactive
same,max response,[5],30.1% (inactive)
same,"parasite growth, % of DMSO control",[6],82.2%
